Only some compounds are listed: those with a hit (about 7.9% of all), similar ones and a draw of the others.
MCF10A rerep – A quantitative high throughput screen for small molecules that induce DNA re-replication in MCF 10a normal breast cells; MCF 10A DNA re-replication, Hoechst nuclear intensity, 48 h; AID 624296, 2012; Potency, µM (doses to about 46.1 µM), hits mostly activators; 350,000 tested, 2.9% active; note: nearly all actives have a fitted effect of over 50% in size
SW480 rerep – A quantitative high throughput screen for small molecules that induce DNA re-replication in SW480 colon adenocarcinoma cells; SW480 DNA re-replication, Hoechst DNA content imaging, 48 h; Potency, µM (top dose mostly 46.1 µM), hits mostly activators; 340,000 tested, 1.8% active; note: nearly all actives have a fitted effect of over 55% in size
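First, 250 cells per well were seeded. Next, compound or vehicle (23 nL) was pinned in, plates sat 48 hr at 37 C. Finally Hoechst was added for 40 min before fluorescence scanning.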
KB-3-1 cytotox – qHTS assay for MDR1-selective chemotherapeutics: Primary screen using the parental adenocarcinoma cell KB-3-1 | Potency, µM (titrated, usually from 46.1 µM), usual class: cytotoxic | 400,000 tested, 1.4% active | KB-3-1 viability, CellTiter-Glo ATP luminescence, 72 h | AID 1347075, 2019; note: nearly all actives have a fitted effect of over 60% in size
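Screening of KB-3-1 cells (DMEM, 10% FBS, phenol-red free) ran from lowest to highest compound concentration; after 72 h at 37 °C viability was read luminescently and curves fitted.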
KB-V1 MDR tox – qHTS assay for MDR1-selective chemotherapeutics: Primary screen using the drug-selected MDR subline cells KB-V1; KB-V1 MDR cells viability, CellTiter-Glo, 72 h; Potency, µM (series often up to 46.1 µM), usual class: cytotoxic; 400,000 tested, 3.4% active; AID 1347076, 2019; note: nearly all actives have a fitted effect of over 60% in size
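qHTS viability screen in drug-selected KB-V1 MDR cells: 72 h compound treatment at 37 degrees C, ATP luminescence end point.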
HT1080-NT tox – qHTS for induction of synthetic lethality in tumor cells producing 2HG: qHTS for the HT-1080-NT fibrosarcoma cell line; HT-1080-NT fibrosarcoma viability, CellTiter-Glo ATP luminescence, 48 h; Potency, µM (highest dose often 46.1 µM), most hits filed as cytotoxic; 360,000 tested, 1.6% active;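 note: NT is the 2HG producing partner of a matched IDH1 knockdown line; nearly all actives have a fitted effect of over 55% in size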
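HT-1080-NT; 750 cells/well; 5% FBS RPMI; 48 h compound, 37 degrees C; CellTiter-Glo luminescence; curve fitting and curve-class assignment.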
HT1080 IDH1KD tx – qHTS for induction of synthetic lethality in tumor cells producing 2HG: qHTS for the HT-1080-IDH1KD cell line | AID 686971, 2013 | HT-1080 IDH1 knockdown viability, ATP luminescence, 48 h | Potency, µM (titrated, usually from 46.1 µM), actives largely listed as cytotoxic | 360,000 tested, 2% active
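Using the IDH1-knockdown HT-1080 line run in the same batch and compound series as the NT line, viability after 48 h at 37 °C was determined by CellTiter-Glo luminescence and expressed as % activity.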
Each line names hits and unclear results; the compound was inactive in the other large screens. Calls come from the whole dose curve; as a rule, active = well fitted curve in the direction sought with a large enough effect; inconclusive = small, poorly fitted or top-dose-only effect, or another doubt; inactive = no such curve, though single readings can be large; an effect the other way counts as inactive or inconclusive.

CCOC(=O)c1c(-c2ccccc2)csc1NC(=O)CSc1nnnn1C	MCF10A rerep inconclusive, HT1080-NT tox inconclusive, HT1080 IDH1KD tx 11µM
CC1CCCCN1c1ncnc2ccccc12 (stereo not given)	KB-3-1 cytotox inconclusive, KB-V1 MDR tox inconclusive, HT1080-NT tox 18µM
CSCC[C@H](CO)NC(=O)[C@H]1O[C@@H](n2cnc3c(N)ncnc32)[C@H](O)[C@@H]1O	none (no result: MCF10A rerep, SW480 rerep)
CCN(CC)C(=O)C1=C(C)N(Cc2ccc(OC)cc2)C(=O)C(CC(=O)NC2CC2)C1 (stereo not given)	none (no result: MCF10A rerep, SW480 rerep)
Oc1ccccc1C1=NN(c2ccccc2)C(c2ccc(F)cc2)C1 (stereo not given)	MCF10A rerep inconclusive, SW480 rerep inconclusive
COc1cc(-c2noc(C3CC(=O)N(c4cc(C)ccc4C)C3)n2)cc(OC)c1OC (stereo not given)	none (no result: MCF10A rerep, SW480 rerep, HT1080-NT tox, HT1080 IDH1KD tx)
CC1CCC(NC(=O)c2ccc3c(c2)N(Cc2ccccc2F)C(=O)c2ccccc2S3=O)CC1 (stereo not given)	none (no result: MCF10A rerep, SW480 rerep, HT1080-NT tox, HT1080 IDH1KD tx)
COc1ccc(NC(=O)CN2C(=O)c3cccc4cccc2c34)cc1OC	MCF10A rerep inconclusive, SW480 rerep inconclusive, HT1080-NT tox inconclusive, HT1080 IDH1KD tx inconclusive
O=C(NC1CCCCCC1)c1ccc(S(=O)(=O)NCc2ccco2)cc1	KB-V1 MDR tox 20.6µM, HT1080-NT tox inconclusive
CCn1c(CNc2ccc(OC)cc2)nnc1SCC(=O)Nc1ccc(F)cc1	KB-V1 MDR tox 21µM
O=S(=O)(NCCSc1nnnn1-c1ccccc1)c1cccs1	KB-V1 MDR tox 16µM
CCOc1ccc(-n2c(=O)c3c4c(sc3n(CC(=O)NC(C)CC)c2=O)CCC4)cc1 (stereo not given)	none (no result: MCF10A rerep, SW480 rerep, HT1080-NT tox, HT1080 IDH1KD tx)
O=C(CN1C(=O)CC(c2ccco2)Sc2ccccc21)Nc1cccc(C(F)(F)F)c1 (stereo not given)	KB-3-1 cytotox inconclusive, KB-V1 MDR tox 21µM (no result: MCF10A rerep, SW480 rerep, HT1080-NT tox, HT1080 IDH1KD tx)
CCN(CC)c1ccc(N=Cc2c(C)[nH]c3ccccc23)cc1	SW480 rerep 8.2µM, HT1080-NT tox inconclusive, HT1080 IDH1KD tx inconclusive
Cc1cc(=O)oc2cc(OCC(=O)NCCc3c[nH]c4ccc(F)cc34)ccc12	SW480 rerep 13µM, KB-V1 MDR tox inconclusive
CC(=O)n1c2ccccc2c2c1c1ccccc1n2C	MCF10A rerep inconclusive, HT1080-NT tox 23.1µM, HT1080 IDH1KD tx inconclusive
Cc1cccc(-n2c(-c3csc(C(C)C)c3)n[nH]c2=S)c1	KB-V1 MDR tox 18µM
Cc1ccc(NC(=O)c2ncn(CCCN(CCCn3cnc(C(=O)Nc4ccc(C)c(C)c4)n3)Cc3ccc4[nH]ccc4c3)n2)cc1C	MCF10A rerep inconclusive, SW480 rerep inconclusive, HT1080-NT tox 16µM, HT1080 IDH1KD tx 21µM
C=CCn1c(CCNC(=O)c2cccs2)nnc1SCC(=O)c1cccc([N+](=O)[O-])c1	MCF10A rerep inconclusive, SW480 rerep inconclusive, HT1080 IDH1KD tx inconclusive
COc1ccc(CNc2nc3ccccc3n2Cc2ccc(Cl)cc2)cc1OC	MCF10A rerep inconclusive, HT1080-NT tox 21µM, HT1080 IDH1KD tx 16µM
COc1ccc(C)cc1S(=O)(=O)N(C)CC(=O)NC1CC1	none
O=C(CN1CCCC1)N/N=C/c1c(O)ccc2ccccc12	MCF10A rerep inconclusive, KB-3-1 cytotox inconclusive, HT1080-NT tox inconclusive, HT1080 IDH1KD tx 16µM
CC(=O)c1sc(-c2ccccc2)cc1N	KB-V1 MDR tox inconclusive
Nc1nc(N)c2sc3nc(C(F)(F)F)cc(C(F)(F)F)c3c2n1	MCF10A rerep inconclusive, KB-V1 MDR tox 18µM
COCCNc1nc(NCc2ccccc2F)c2sccc2n1	KB-V1 MDR tox inconclusive (no result: MCF10A rerep, SW480 rerep)
COc1ccc(NC(=O)CSc2nnc3c4c(nc(-c5ccccc5)n23)CC(C)(C)OC4)cc1	SW480 rerep inconclusive, KB-V1 MDR tox 2.9µM
Cc1[nH]c2ccccc2c1/C=N/n1cnnc1	none
CCOc1ccccc1/C=C/c1nc2ccccc2[nH]c1=O	MCF10A rerep inconclusive, SW480 rerep 23µM, HT1080 IDH1KD tx inconclusive
CN(C)c1cc[n+](CC(=O)Nc2ccc(Cl)c([N+](=O)[O-])c2)cc1	MCF10A rerep inconclusive, KB-3-1 cytotox 6.5µM, HT1080 IDH1KD tx inconclusive
CC(NC(=O)CSc1nnc(COc2ccccc2)o1)c1ccccc1 (stereo not given)	none
CCCCCCC(=O)Nc1ccc2nc3c(=O)n(C)c(=O)n(C)c3nc2c1C	KB-V1 MDR tox inconclusive (no result: MCF10A rerep, SW480 rerep, HT1080-NT tox, HT1080 IDH1KD tx)
COc1ccc(C2C(C#N)=C(SC)NC3=C2C(=O)CC(C)(C)C3)cc1 (stereo not given)	KB-3-1 cytotox inconclusive, KB-V1 MDR tox inconclusive
COC(=O)c1ccccc1NC1=C/C(=N\S(=O)(=O)c2ccc(C(=O)O)cc2)c2ccccc2C1=O	MCF10A rerep inconclusive, SW480 rerep 2.9µM, KB-3-1 cytotox inconclusive, KB-V1 MDR tox 18µM, HT1080-NT tox 23µM, HT1080 IDH1KD tx 21µM
CCOC(=O)c1c(-c2ccccc2)csc1NC(=O)/C(C#N)=C/c1ccc(OC)c(OC)c1	MCF10A rerep inconclusive
O=C1NC(Cc2ccccc2)c2nc3ccc(Cl)cc3c(=O)n2-c2ncccc21 (stereo not given)	none (no result: MCF10A rerep, SW480 rerep)
CCC(C)(c1nnnn1-c1c(C)cccc1C)N(N=O)c1cccc(C(F)(F)F)c1 (stereo not given)	SW480 rerep inconclusive, KB-3-1 cytotox inconclusive, KB-V1 MDR tox 16µM
O=C(Nc1ccc(Cl)cc1)c1ccc2oc(=O)n(Cc3ccccc3)c2c1	none (no result: MCF10A rerep, SW480 rerep, HT1080-NT tox, HT1080 IDH1KD tx)
OC(c1ccc(F)c(F)c1)c1nc(-c2ccoc2)cs1 (stereo not given)	none (no result: MCF10A rerep, SW480 rerep)
COc1ccc(CCNCC(=O)Nc2ccc(OC(F)(F)F)cc2)cc1OC	MCF10A rerep 23µM
N#Cc1c(-n2ncnc2-c2ccc(F)cc2)sc2c1CCCCC2	none (no result: MCF10A rerep, SW480 rerep, HT1080-NT tox, HT1080 IDH1KD tx)
CN1CCN(CCC(=O)N2c3ccccc3Sc3ccc(C(F)(F)F)cc32)CC1	KB-V1 MDR tox inconclusive
